# From ChEMBL document CHEMBL4513216, “Probing the Open Global Health Chemical Diversity Library for Multistage-Active Starting Points for Next-Generation Antimalarials” (ACS Infect Dis, 2020)
# The whole screen tested about 65,000 compounds, of which about 2,100 (3.2%) showed an effect of 50% or more. The median lay at about -52%. Shown is part of a subset that was picked to be rich in strong results.
# Test system: Plasmodium falciparum
# Test: Screen against P. falciparum Asexual Blood Stage (ABS), at 5uM
# Assay type: functional, Dd2
# Settings: tested at 5 uM
row,Compound,INHIBITION [%]
1,Clc1ccc(COCC2CCN(Cc3ccccn3)CC2)cc1,90.7
2,CC(C)c1cc(CN2CCN(c3cccnc3)CC2)n(C)n1,-52.7
3,CN1CCC2(CC1)C(=O)N(c1cccnc1)c1ccc(F)cc12,59.5
4,CC(C)c1ncc(Cl)c(C(=O)N2CCCN3CCCC3C2)n1 (configuration not stated),-79
5,Cc1nc(CN2C[C@@H]3CN(C(=O)c4ccncc4)C[C@@H]3C2)cs1,-67.5
6,Cc1nc(CN2CCCC2Cn2ccnc2C(C)C)nc2ccccc12 (configuration not stated),77.3
7,NC(=O)CN1CCCN(C(=O)Cc2cccc(C(F)(F)F)c2)CC1,-122
8,COc1ccccc1COCC(O)CN1CC(n2cccn2)C1 (configuration not stated),78.9
9,Cc1cc(C)n(CCCn2cncc2-c2ccc3c(c2)CC(C)N3C)n1 (configuration not stated),87.4
10,Cc1cc(CN2CCC(C3CCN(CCc4ccccc4)CC3)C2)[nH]n1 (configuration not stated),93.5
11,CCc1noc(C(C)N2CCN(CC)CC2)n1 (configuration not stated),-70
12,Cc1ncc(CN(C)C2CCCN(CCc3ccccc3)C2)n1C (configuration not stated),90
13,Cn1c(=O)n(C)c2cc(C3SCC(=O)Nc4ccsc43)ccc21 (configuration not stated),-86.5
14,CCCN1CCN(C(=O)c2ccc(Cl)cn2)[C@H]2CS(=O)(=O)C[C@H]21,-54.2
15,Cc1nc(C2(NCC(=O)NCc3cccs3)CCCCC2)no1,-130
16,c1cncc(N2CCCC3(CN(Cc4cccs4)CCO3)C2)c1 (configuration not stated),-22.7
17,COc1cc(C(=O)NCC2(N(C)C)CCN(C)CC2)c2ccccc2n1,73.6
18,COc1cc(N2CCC[C@]3(C(=O)O)CN(C(C)C)C[C@@H]3C2)ncn1,-85.1
19,Cc1cccc(CN(Cc2ccc(C)o2)C2CC(C)(C)NC(C)(C)C2)n1,77.4
20,Cc1ccc(CN2C[C@@H](OCc3ccccn3)[C@H]3COC[C@H]32)o1,-72.9
21,COc1ncccc1CN1C[C@@H]2OCCN(CCN(C)C)[C@@H]2C1,-3.36
22,Cc1nc(CC(=O)N(C)C2CCCN(CCc3ccccc3)C2)cs1 (configuration not stated),-42.4
23,Cc1nn(C)c2ncc(S(=O)(=O)N3CCCN4CCCC4C3)cc12 (configuration not stated),-18.1
24,Cc1ccccc1CC(=O)N1C[C@@H](O)[C@H](N2CCOCC2)C1,-16.5
25,C[C@@H]1CN(Cc2ccsc2)C[C@]12CCN(Cc1cccnc1)C2=O,-45.2
26,CC(=O)N(c1ccc(F)cc1)c1nc(CN2CCCC2C(C)C)cs1 (configuration not stated),90.3

row,Compound,INHIBITION [%]
1,CCOCCN1CCN(CC(O)c2cc(Cl)ccc2Cl)CC1 (configuration not stated),78.5
2,O=C(C1CCCCC1)N1C[C@@H]2CCNC[C@@H]21,9.5
3,Cc1ccc(CNC2CCN(CCc3ccncc3)CC2)cc1C,86.9
4,CN(C)C(=O)COC[C@H]1CC[C@@H]2[C@@H](CCN2Cc2ccccn2)O1,-79.4
5,c1cncc(O[C@H]2CC[C@H]3[C@H]2OCCN3C2CCCC2)c1,-36.8
6,Cc1cnn(CCNCc2csc(-c3ccsc3)n2)c1,72.3
7,c1cc(NC2CC3(CCN(Cc4cc[nH]n4)C3)C2)ncn1 (configuration not stated),-152
8,CC(Cn1cccn1)NCc1csc(-c2ccsc2)n1 (configuration not stated),-88.6
9,Cc1nccn1CCCN1CCCC(c2ccccc2)C1 (configuration not stated),77.8
10,CCN1C[C@H]2CCN(Cc3ccncc3)C(=O)[C@@H]2C1,-66.4
11,Cc1cccc(CO[C@@H]2CC[C@H]3[C@H]2OCCN3Cc2ccsc2)n1,-46.8
12,COc1ncccc1CN1CCC2[C@H]1CCN2CCN(C)C (some centres not stated),53.9
13,COCC1CC2(CCNCC2)CN1c1ncccn1 (configuration not stated),-33.8
14,CC1=N[C@@]2(CC[C@@H]3CN(Cc4ccccc4C)C[C@@H]32)C(=O)N1CC1CC1,85.1
15,CC(=O)N1C[C@H]2CCCC(N3CCN(c4ncccn4)CC3)[C@H]2C1 (some centres not stated),-104
16,O=C(NCCCOCC1CC1)Nc1ccc(-n2cncn2)c(F)c1,88.3
17,Cc1cc(Cc2cccc(C(F)(F)F)c2)cc(C2CCCNC2)n1 (configuration not stated),93.9
18,COc1ccc(C(=O)C2CCCN(Cc3cc(C)n[nH]3)C2)c(OC)c1 (configuration not stated),-4.88
19,Oc1cccc(CN2C[C@@H]3CC[C@H]2CN(Cc2cccnc2)C3)c1,-14.5
20,CCn1ccnc1CN1CCCN(C(=O)Cc2ccccc2C)CC1,-41.3
21,COC[C@H](C)Nc1cc(C)c2ccc(SC)cc2n1,75.5
22,c1cnc(N2CCOCC3(CCCN(Cc4cccs4)C3)C2)nc1 (configuration not stated),-15.6
23,COCCN1CCc2c(cnc(-c3ccoc3)c2C(=O)O)C1,-47.6
24,CCc1nc(CN2CCCN(C(=O)Cc3cccs3)CC2)cs1,3.65
25,Cc1nc(C2(NCc3ccc(C#N)cc3F)CCCCC2)no1,-32.3
26,CC(C)CN1C(=O)CO[C@@H]2CNC[C@H]21,-4.26
